Assay outcomes deposited in PubChem by several laboratories.
Hits are enriched below; roughly 3.2% of the tested compounds scored in any of these assays.
ERa SRC1 pot: enhancers of ERα–SRC-1 coactivator binding, primary screen, biochemical, TR-FRET, ERα LBD, low estradiol; coactivator binding (% of control), % at 25.6 µM; TR-FRET ERalpha-LBD/SRC-Cy5 coactivator binding, 2 h; 100 = basal binding, no effect; 86,000 tested, 1.3% active; in the data active = activity above about 200%;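 also: binding measured in presence of low estradiol as agonist stimulus; 0% = peptide alone without receptor and 100% = receptor with peptide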
FAK inh: FAK kinase inhibitors, primary screen, biochemical; Focal adhesion kinase 1 (Homo sapiens), Q05397; biochemical FAK kinase activity assay; inhibition, %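 (tested at 7 µM)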; 97,000 tested, 0.84% active; in the data active = inhibition above about 19%;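 also: 0% = DMSO and 100% = reference compound high control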
ERa SRC1 inh: ERα–SRC-1 coactivator interaction inhibitors, primary screen, biochemical, TR-FRET, ERα LBD, estradiol-bound; Estrogen receptor (Homo sapiens), P03372; TR-FRET ER-alpha LBD / SRC-1 peptide; inhibition, % at 25.6 µM; 86,000 tested, 1.7% active; AID 629, 2007; in the data active = inhibition above about 50%;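 also: 0% = receptor plus peptide control and 100% = peptide only without receptor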
ERb coact inh: inhibitors of ERβ-SRC1 coactivator interaction, primary screen, biochemical, TR-FRET, ERβ LBD, SRC-1 peptide; Estrogen receptor beta (Homo sapiens), Q92731; TR-FRET ER-beta LBD / SRC1-Cy5 peptide binding; receptor agonist-loaded with 1 µM estradiol; inhibition, % at 25.6 µM; 86,000 tested, 1.3% active; AID 633, 2007;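 active = compounds whose percent inhibition of the receptor-coactivator binding signal exceeds about 50% in the single-dose screen, limit read from the data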;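 also: 0% = receptor plus peptide wells without compound and 100% = peptide-only wells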
Active calls of the source: *; · = not tested or not shown; [ ] = remark or other dose.

SMILES | ERa SRC1 pot | FAK inh | ERa SRC1 inh | ERb coact inh
Cc1cc(N2CCN(C(=O)c3ccco3)CC2)n2nc(C)c(-c3ccccc3)c2n1 | 220* | -2 | -28 | 5
COc1ccc(OCCC(=O)OCC(=O)NCc2ccco2)cc1 | 233*[fluorescence artefact?] | · | 81* | 50
O=c1oc2c(O)c(O)cc3c(=O)oc4c(O)c(O)cc1c4c23 | 18 | · | 94*[fluorescence artefact?] | 98*[fluorescence artefact?]
Cc1ccc(S(=O)(=O)c2cc3c(=O)n4cccc(C)c4nc3n(CC3CCCO3)c2=N)cc1 (configuration not stated) | 290* | · | -30 | 3
CCCCCCc1nc2c(=O)[nH]c3ccccc3c2o1 | 249*[fluorescence artefact?] | · | 8 | 8
O=C(CSc1nnc(-c2ccccc2)n1Cc1ccccc1)N1CCOCC1 | 107 | -3 | -41 | -38
Cc1cc(NC(=O)CSc2nnc(-c3ccc4c(c3)OCCO4)o2)no1 | 327*[fluorescence artefact?] | -2 | -19 | 0
C=C1C(C(=O)N2CCOCC2)C1C(=O)N1CCOCC1 (configuration not stated) | 128 | 4 | -8 | -7
CCOC(=O)COn1c(=O)c(=O)n(OC)c2ccccc21 | 101 | 0 | 14 | 18
O=C(CCCN1CC=C(n2c(=O)[nH]c3ccccc32)CC1)c1ccc(F)cc1 | 114 | · | 0 | -7
O=C1COc2ccc(C(=O)CSc3nnc(-c4cccs4)n3Cc3ccccc3)cc2N1 | 189 | 4 | 9 | 9
O=C(COc1ccc(Br)cc1)N1CCC(c2ccccc2)C1 (configuration not stated) | 81 | 13 | -2 | -9
COC(=O)C1=C(C)N(CCc2ccc(OC)c(OC)c2)C(=O)/C1=C\N(C)C | 99 | 0 | -1 | -1
Cc1c(Cl)cccc1NC(=O)CN1CCC(C(O)(c2ccccc2)c2ccccc2)CC1 | · | 3 | · | ·
CN(C)C(=O)c1ccccc1-c1ccccc1 | 241* | -1 | -2 | -6
Cc1cccc(NC(=S)NC2CC3CCCC(C2)N3CC(C)C)c1 (configuration not stated) | 96 | 1 | -1 | 7
CC1CN(S(=O)(=O)c2cccc(-c3csc(-c4ccccc4)n3)c2)CC(C)O1 (configuration not stated) | 116 | -1 | 0 | -6
CCOC(=O)N1CCC(NC(=O)c2cccc3c2C(=O)N(CCOC)C3)CC1 | 105 | -2 | -8 | -6
Cc1ccc(NS(=O)(=O)c2ccc3c(c2)oc(=O)n3C)cc1F | 221* | -10 | -8 | -6
COc1cccc(NC(=O)CSc2ncnc3c2oc2ccccc23)c1 | 373*[fluorescence artefact?] | -212 | 64*[fluorescence artefact?] | 57*[fluorescence artefact?]
COc1cc2[nH]c3c(N4CCN(c5ccccn5)CC4)ncnc3c2cc1OC | 676*[fluorescence artefact?] | 13 | -1 | 6
CSc1ccccc1C(=O)Nc1nccs1 | 121 | 0 | 76*[fluorescence artefact?] | -1
Cc1ccc2nc(SCC(=O)Nc3ccccc3N3CCOCC3)c(C#N)cc2c1 | 217*[fluorescence artefact?] | -14 | 19 | 17
CCOC(=O)c1ccc(CNC(=O)Cn2nnc(-c3ccc(C)cc3)n2)o1 | 110 | -4 | -14 | -11
Cc1cccc(NC(=O)c2cnc3n(c2=O)CCS3)c1 | 97 | -1 | -4 | -10
SMILES | ERa SRC1 pot | FAK inh | ERa SRC1 inh | ERb coact inh
Cc1oc(-c2ccc(Cl)cc2)nc1CN1CCCC(C(=O)NCc2ccccn2)C1 (configuration not stated) | 99 | -3 | -4 | 2
NC(=O)Cn1c(=O)n(Cc2ccco2)c(=O)c2c3c(sc21)CCCCC3 | 17 | 10 | 91*[fluorescence artefact?] | 90*[fluorescence artefact?]
CCc1ccc(CNCCNCC(C)O)cc1 (configuration not stated) | · | -3 | · | ·
CCCCNC(=O)c1sc2ncnc(N3CCc4ccccc4C3)c2c1C | 132 | 14 | -3 | 3
Cc1ccc(S(=O)(=O)c2c(N)n(Cc3ccco3)c3nc4ccccc4nc23)cc1C | 220* | -1 | 1 | 3
CCn1c2ccccc2c2cc(NC(=O)CSc3nnc(-c4ccc(OC)cc4)n3N)ccc21 | 59 | 15 | 68* | 16
COc1ccc(N(CC(=O)NCc2ccco2)S(C)(=O)=O)cc1 | 96 | -10 | -7 | 99*[fluorescence artefact?]
COc1cccc(-c2cc(C(=O)NCc3ccc(Cl)cc3)no2)c1 | 95 | 0 | 70*[fluorescence artefact?] | 20
CN1C(=O)CSc2ccc(NC(=O)N3CCN(c4ccccn4)CC3)cc21 | 86 | · | 13 | 8
